{"source": "PubChem BioAssay", "data": [{"test_system": "Wnt5a (protein binding on small-molecule microarray)", "assay": "Wnt5a binders on small-molecule microarray, primary screen, biophysical, 635/667 nm fluorescence (AID 1142);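 further: fluorescence read at 667 nm with signal to noise per printed feature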", "conditions": "635 nm fluorescence, higher = more signal", "values": [{"smiles": "C=C(COC)/C(=C/C[C@@H](OC(C)=O)c1cccc(OCCO)c1)c1cc(C(=O)OC)ccc1OC", "composite z-score": 0.0467}, {"smiles": "CC(C)(C)OC(=O)CC[C@]1(C(=O)NCCN2CCOCC2)N=C(c2ccc(OCCCO)cc2)O[C@H]1c1ccccc1CN=[N+]=[N-]", "composite z-score": 0.358}, {"smiles": "CC(=O)NCCCC[C@@H]1NC(=O)[C@@H]2C[C@H](C(=O)NCCCCCCN(C)C)[C@H](c3ccc(O)cc3)N2C1=O", "composite z-score": 0.336}, {"smiles": "Cc1ccc(S[C@]2(C(=O)O)CC(=O)N(Cc3ccccc3)[C@@H]2c2ccc(CO)cc2)cc1", "composite z-score": 0.0167}, {"smiles": "O=C1c2ccccc2[C@](Cc2ccccc2I)(C(=O)NCC(F)(F)F)[C@H](c2ccc(CO)cc2)N1Cc1ccccc1C(F)(F)F", "composite z-score": 0.12}, {"smiles": "O=C1OCCC=C[C@H]2OC34C=CCN(Cc5ccccc5)C(=O)[C@H]3N(CCO)C(=O)[C@@H]4C12", "note": "(stereo partly specified)", "composite z-score": -0.17}, {"smiles": "C=CCNC(=O)[C@H]1[C@@H]2C(=O)O[C@@H](c3ccccc3)[C@@H](c3ccccc3)N2[C@@H](c2ccccc2OCCO)[C@]12C(=O)N(C(=O)OCCOC)c1ccc(C#CCC(C(=O)OC)C(=O)OC)cc12", "composite z-score": 0.302}, {"smiles": "COc1ccc([Si](C)(C)[C@H]2[C@H](CC(=O)N3Cc4ccccc4C[C@H]3CO)O[C@@]3(C(=O)N(Cc4cccc(N5CCOC5=O)c4)c4ccccc43)[C@@H]2C)cc1", "composite z-score": 0.341}, {"smiles": "CC(C)N1CC=CC23O[C@@H]4/C=C\\CCCOC(=O)C4[C@H]2C(=O)N(CCO)[C@@H]3C1=O", "note": "(stereo partly specified)", "composite z-score": -0.0732}, {"smiles": "CC(C)CN1C(=O)[C@@]2(Cc3ccccc31)c1ccccc1C(=O)N(C1CCCCC1)[C@H]2c1ccc(CO)cc1", "composite z-score": -0.194}, {"smiles": "COc1cccc([C@@H]2[C@@H](C)CC[C@H]3C(=O)N4[C@H](c5cccc(OC)c5)[C@@H](C)CC[C@H]4C(=O)N23)c1", "composite z-score": 0.0508}, {"smiles": "CO[C@H]1COC(=O)[C@H](Cc2ccccc2)NC(=O)CC=C[C@@H](C)[C@H](OC)COC(=O)CC=C[C@@H]1C", "composite z-score": 0.175}, {"smiles": "CO[C@H]1COC(=O)[C@@H](OCc2ccccc2)C=C[C@H](C)[C@@H](OC)COC(=O)[C@H](OCc2ccccc2)C=C[C@@H]1C", "composite z-score": -0.115}, {"smiles": "O=C1O[C@@H](c2ccccc2)[C@@H](c2ccccc2)N2[C@@H](c3ccc(O)cc3)[C@]3(C(=O)Nc4ccccc43)[C@@H](C(=O)N3CCN(c4ncccn4)CC3)[C@H]12", "composite z-score": -0.0063}, {"smiles": "O=C1O[C@@H](c2ccccc2)[C@@H](c2ccccc2)N2[C@@H](c3ccc(O)cc3)[C@]3(C(=O)Nc4ccc(C#CC5(O)CCCCCC5)cc43)[C@@H](C(=O)Nc3nc4ccccc4s3)[C@H]12", "composite z-score": 0.285}, {"smiles": "C=CC[C@]1(C(N)=O)N=C(c2ccc(OCCCO)cc2)O[C@H]1c1ccccc1CN=[N+]=[N-]", "composite z-score": 0.151}, {"smiles": "COCCOC(=O)N1C(=O)[C@@]2(c3cc(C#CCCO)ccc31)[C@H](C(=O)N1CCCCCCC1)[C@H]1C(=O)O[C@H](c3ccccc3)[C@H](c3ccccc3)N1[C@@H]2c1ccc(O)cc1", "composite z-score": 0.138}, {"smiles": "C=CCOC(=O)[C@@H]1[C@H]2C(=O)O[C@H](c3ccccc3)[C@H](c3ccccc3)N2[C@H](c2ccc(OCCOC(=O)[C@H]3C[C@H]4C(=O)N5CCC[C@H]5C(=O)N4[C@H]3c3ccc(O)cc3)cc2)[C@@]12C(=O)Nc1ccccc12", "composite z-score": 1.32}, {"smiles": "CO[C@H]1COC(=O)CC=C[C@@H](C)COC(=O)[C@@H](C)NC(=O)CC=C[C@@H]1C", "composite z-score": 0.272}, {"smiles": "C=CCN1C(=O)[C@@]2(O[C@@H](CCn3cc([C@H](O)c4ccccc4)nn3)[C@H]([Si](C)(C)c3ccc(OC)cc3)[C@H]2C)c2cc(N3CCOC3=O)ccc21", "composite z-score": -0.0882}, {"smiles": "CCCC/C=C/[C@H]([C@@H](O)Cc1ccccc1)N(CC#Cc1ccccc1)Cc1ccccc1Br", "composite z-score": -0.238}, {"smiles": "CCOC(=O)[C@H]1C/C=C/C[C@H](C(=O)OCC)C(=O)O[C@H]2[C@@H](OC)O[C@H](CO)[C@@H](OC(=O)Nc3ccc(Br)cc3)[C@@H]2OC1=O", "composite z-score": 0.172}, {"smiles": "COC(=O)c1c(CC[C@@H](CO)NC(=O)N[C@H](Cn2cc(-c3cncn3C)nn2)C(C)C)oc(C(C)=O)c1C(=O)OC", "composite z-score": 0.0781}, {"smiles": "COc1ccc([Si](C)(C)[C@H]2[C@H](CCO)O[C@@]3(C(=O)N(Cc4ccc(N5CCCCC5=O)cc4)c4ccccc43)[C@@H]2C)cc1", "composite z-score": -0.0939}, {"smiles": "O=C1c2ccccc2[C@](Cc2ccccc2I)(C(=O)O)[C@H](c2ccc(CO)cc2)N1C1CCCCC1", "composite z-score": 0.818}, {"smiles": "CCCNC(=O)[C@@]1(Sc2ccc(C)cc2)CC(=O)N(Cc2ccccc2Cl)[C@@H]1c1ccc(CO)cc1", "composite z-score": 0.222}]}]}
